# Assay outcomes: PubChem, National Center for Advancing Translational Sciences (NCATS)
# Hits are enriched below; roughly 2.1% of the tested compounds scored in any of these assays.
# Abeta rescue – compounds reversing amyloid beta toxicity in yeast; 410,000 tested, 0.063% active; yeast expressing A-beta42, growth rescue, OD600, 48 h; response scale: 0% DMSO, 100% iron-clioquinol control; Potency, µM (doses to about 46.1 µM), hits mostly activators; further: nearly all actives have a fitted effect of over 55% in size
#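 Growth rescue measured by 600 nm absorbance after 48 h yeast culture at 30 C with compound. Values normalized between DMSO and an equimolar ferric chloride plus clioquinol control.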
# FUS yeast rescue – rescues growth of FUS-expressing yeast | S. cerevisiae FUS-expressing, growth rescue, OD600, 24 h | Potency, µM (doses to about 76.6 µM), hits mostly activators | 390,000 tested, 0.24% active | AID 1347120; further: nearly all actives have a fitted effect of over 55% in size
#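 S. cerevisiae expressing FUS from galactose induction served as the toxicity model. Growth after 24hr at 30C, read as absorbance at 600 nm, indicates suppression of toxicity; compounds dosed at several concentrations.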
# TDP-43 yeast inh – inhibitors of TDP-43 toxicity in yeast; TDP-43 expressing yeast growth rescue, BacTiter-Glo, 24 h; Potency, µM (titrated, usually from 46.1 µM), most hits filed as activators; 410,000 tested, 1.8% active; AID 652104; further: nearly all actives have a fitted effect of over 50% in size
#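 Galactose-induced TDP-43 yeast, OD600=0.02, compound pinned; 24 hr, 30 deg C; BacTiter-Glo luminescence for growth. Inhibitors of TDP-43 toxicity read as activators.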
# aSyn yeast inh – inhibitors of alpha-synuclein toxicity in yeast | AID 652106 | 370,000 tested, 0.14% active | Yeast expressing alpha-synuclein, growth rescue, BacTiter-Glo, 24 h | Potency, µM (top dose mostly 46.1 µM), most hits filed as activators; further: nearly all actives have a fitted effect of over 65% in size
#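 Readout is rescue of growth in alpha-synuclein-expressing yeast, so inhibitors of toxicity appear as activators. Growth after 24 hr at 30 deg C in galactose medium is quantified by luminescence.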
# Hits are given with their value; 0 = inactive; ? = inconclusive; - = no result shown. The call rests on the fitted dose curve; in most records, active means well fitted curve in the direction sought with a large enough effect; inconclusive means small, poorly fitted or top-dose-only effect, or another doubt; inactive means no such curve, though single readings can be large; an effect the other way counts as inactive or inconclusive.
SMILES,Abeta rescue,FUS yeast rescue,TDP-43 yeast inh,aSyn yeast inh
COc1cc2c(NC3CCN(C(C)C)CC3)nc(N3CCCN(C)CC3)nc2cc1OCCOCCN1CCCC1,-,-,-,0
O=c1[nH]c(Sc2ccc([N+](=O)[O-])cc2[N+](=O)[O-])nc2ccccc12,0,0,13µM,0
Nn1c(SCc2ccc([N+](=O)[O-])cc2)nnc1-c1cc(-c2ccccc2)n[nH]1,-,0,-,-
O=C(Nc1ccc2c(c1)OCO2)N1CCN(c2cccc(C(F)(F)F)c2)CC1,0,0,10µM,0
COC(=O)c1ccc(-n2c(C)cc(C(=O)CSc3ccc(NC(C)=O)cc3)c2C)cc1,0,-,0,0
Cc1cc(C)c2nc(NNC(=O)c3cc(-c4cccs4)nc4ccccc34)sc2c1,?,0,?,0
CCOc1ccc(Cn2c(=O)sc3ccccc32)cc1OC,0,0,12.6µM,?
Cc1oc(-c2ccc(Cl)cc2)nc1CSCC(=O)NCc1ccccc1Cl,0,0,0,-
COc1ccc(-n2ncc3c(NC(C)C)ncnc32)cc1,0,0,?,0
Cc1ccc(-n2ncc(C(=O)Nc3ccc4c(c3)OCO4)c2C2CCN(C(=O)OC(C)(C)C)CC2)cc1,0,28µM,0,-
COc1ccc(-c2cc(C(=O)O)c(C)o2)cc1OC,0,0,20µM,-
Cc1ccc2c(c1)-c1onc(C(=O)N3CCN(c4cccc(C)c4C)CC3)c1CO2,0,0,0,0
O=C1/C(=C/c2ccccc2O)SC(=S)N1Cc1cccnc1,0,0,12.6µM,0
Cc1nc(Nc2ccccc2F)c2oc3ccccc3c2n1,0,0,2.5µM,0
Cc1ccc(NC(=O)c2ccoc2C)cc1C,0,0,0,0
O=C(Cc1ccccc1F)Nc1nc(-c2ccc(F)cc2)cs1,0,0,12.6µM,0
O=C(CSc1ncnc2sccc12)NCc1ccc2c(c1)OCO2,0,0,15.8µM,?
N/C(=N\OC(=O)c1ccco1)c1cccc(Br)c1,0,0,11µM,0
Cc1ccnc(NC(=O)c2cccc(S(=O)(=O)N3CCCc4ccccc43)c2)c1,0,0,22.4µM,0
CC(=O)Nc1ccc(C2=CC(=O)C[C@H](c3ccc4c(c3)OCO4)C2)cc1,0,0,22.4µM,0
c1ccc2c(c1)OCCOCCOc1ccccc1OCCOCCO2,0,0,11µM,0
O=C(C[n+]1cccc2cc(Cl)ccc21)c1cccc([N+](=O)[O-])c1,-,-,-,0
COc1ccc(/C=N/NC(=O)c2cccnc2)cc1CSc1nc2ccccc2s1,0,-,12.6µM,0
C#CCOc1c(Cl)cc(/C=C2/C(=O)ON=C2C)cc1OCC,0,0,18µM,0
CC[n+]1ccnc2ccccc21,-,-,-,0
SMILES,Abeta rescue,FUS yeast rescue,TDP-43 yeast inh,aSyn yeast inh
COc1ccc(-n2cc(C(=O)NCCc3ccc(C)cc3)c3ccccc3c2=O)cc1,0,0,17.8µM,-
CCn1c(C)c(C)c2cc(C(=O)N3CCc4ccccc4C3)ccc21,-,0,20µM,0
O=C1C(Cl)=C(N2CCC(C(=O)O)CC2)C(=O)c2ccccc21,0,0,18µM,0
Cc1ccc2nc(NNC(=O)c3ccc(S(=O)(=O)N4CCc5ccccc5C4)cc3)sc2c1,0,?,8.91µM,?
CCN(C(=O)CSc1nc2n[nH]c(C)c2c(=N)n1-c1cccc(OC)c1)c1cccc(C)c1,0,?,0,-
COc1cccc(-c2cccc(-c3nc(C(=O)NCc4ccc5c(c4)OCO5)cc4c3[C@H](CCO)N(S(=O)C(C)(C)C)C4)c2)c1 (stereo not given in full),0,20µM,0,0
CCN1C[C@@H]2[C@@H]3C(=O)N(Cc4ccccc4)C(=O)[C@@H]3[C@](Cc3ccccc3)(C1=O)N2C(=O)c1ccc(Cl)c(Cl)c1,0,0,0,0
COc1ccc(-c2csc(NC(=O)Cc3ccccc3F)n2)cc1OC,0,0,?,0
COc1ccc(/C=C/c2ccnc3ccccc23)cc1,-,-,-,0
Brc1ccc(OCc2nnnn2-c2ccccc2)cc1,0,0,22.4µM,0
O=C(c1ccncc1)N1CC[C@H]2[C@H](CCCN2Cc2cc(F)cc(F)c2)C1,-,0,-,-
Cc1nn(Cc2ccc(F)cc2)c(C)c1NC(=O)c1cnn2c1NC(c1ccccc1)CC2C(F)(F)F (stereo not given),0,?,0,0
O=C(Nc1cc(Cl)cc(Cl)c1)c1cnn2c1NC(=C1CC1)C=C2C(F)F,-,-,-,0
NCC(=O)c1c[nH]c2ccccc12,-,-,-,0
Nc1ccccc1SCc1csc(-c2ccc(Cl)cc2)n1,0,0,13µM,0
CCCCn1c(N)c(-c2nc3ccccc3s2)c2c([N+](=O)[O-])nn(CC)c(=O)c21,0,0,0,0
Cn1ncc2c(Nc3ccc(Cl)c(Cl)c3)ncnc21,0,0,7.08µM,0
COc1cccc(/C=C/c2cnc3ccccc3n2)c1OC,-,-,-,0
CS(=O)(=O)c1ccc(C2=C(c3ccccc3)C(=O)OC2)cc1,0,0,0,0
COC(=O)C[C@@H]1CC[C@H]2[C@H](COc3ccc(NC(=O)c4ccc(OC)cc4)cc3C(=O)N2C)O1,-,0,-,-
CCc1sc(C(=O)Nc2nc(C)cs2)cc1C,0,0,20µM,0
O=[N+]([O-])c1ccc(NC(=S)N2CCc3ccccc3C2)cc1,0,-,25µM,?
O=C(C[N+]1(CCO)CCOCC1)c1ccc2ccccc2c1,-,-,-,0
Cc1cc(C)c(COc2ccc(/C=N/n3c(C)n[nH]c3=S)cc2)c(C)c1,?,0,20µM,0
O=C(NCc1ccccc1Cl)O[C@H]1CC[C@@]23CCCN2C(=O)CCC[C@H]3C1,-,0,-,-
SMILES,Abeta rescue,FUS yeast rescue,TDP-43 yeast inh,aSyn yeast inh
Cc1ccc2c(CNCCc3ccco3)c(C(=O)O)n(Cc3ccc(F)cc3)c2c1,0,0,0,-
Brc1ccc(OCc2nc(-c3ccccn3)n[nH]2)cc1,0,0,16µM,?
COc1ccc(-c2noc(C3CC(=O)N(c4ccc(C)c(F)c4)C3)n2)c(OC)c1 (stereo not given),0,?,13µM,-
COc1ccc(Oc2nc(-c3cccnc3)nc3ccccc23)cc1,0,0,0,0
O=C(NCC(c1ccccc1)c1ccccc1)[C@H](Cc1ccccc1)NC1(C(=O)NC2CCCCC2)CCC1,-,0,-,-
CC(=O)NC1=C(C#N)CCC1,-,-,-,0
Cc1cc(C)c(S(=O)(=O)N2CCN(C(=O)c3ccc(-n4nc(C)c(Cl)c4C)cc3)CC2)c(C)c1,0,15.8µM,?,0
Cc1ccc(Cn2c(C(=O)O)c(CNCc3ccc(OC(C)C)cc3)c3ccc(C)cc32)cc1,0,?,0,-
Cc1ccc(C)c(S(=O)(=O)N2CCCN(C)CC2)c1,0,0,0,0
